In ChEMBL document CHEMBL3433997, “St. Jude Leishmania screening dataset” (2016) one finds inhibition data, which are given here for 40 molecules.

Structures are written as SMILES.

The target in one test is Solute carrier family 2, facilitated glucose transporter member 1 (Homo sapiens) (UniProt P11166). Kind of test: ST_JUDE_LEISH: Cytotoxicity at 2uM final concentration against transgenic Leishmania Mexicana promastigotes LmGLUT1 that are glucose transport deficient and complemented with the human glucose transporter GLUT1. Activity is measured by DNA content using SYBR green in vitro. In kind it is functional.
Solute carrier family 2, facilitated glucose transporter member 1 (Homo sapiens), sequence (P11166 whole entry): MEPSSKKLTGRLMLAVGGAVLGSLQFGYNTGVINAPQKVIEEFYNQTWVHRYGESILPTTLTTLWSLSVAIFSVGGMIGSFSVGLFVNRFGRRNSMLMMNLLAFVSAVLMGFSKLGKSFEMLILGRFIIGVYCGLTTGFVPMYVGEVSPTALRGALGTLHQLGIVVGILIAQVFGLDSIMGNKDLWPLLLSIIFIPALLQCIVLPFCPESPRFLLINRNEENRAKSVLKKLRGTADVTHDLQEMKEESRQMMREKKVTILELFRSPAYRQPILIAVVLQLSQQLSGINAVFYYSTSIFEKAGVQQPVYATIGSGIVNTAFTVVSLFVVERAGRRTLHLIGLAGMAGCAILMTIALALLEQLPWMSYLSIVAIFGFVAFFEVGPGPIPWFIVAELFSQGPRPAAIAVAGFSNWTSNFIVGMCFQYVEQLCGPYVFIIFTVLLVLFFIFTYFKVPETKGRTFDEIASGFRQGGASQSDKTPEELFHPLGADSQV
Usually inhibition stands for the drop in the measured response relative to a control, in per cent. As for `Oc1ccc(CCNc2nc(NCCCOc3ccccc3-c3ccc(F)cc3)nc(N3CCNCC3)n2)cc1`, the inhibition was 13.3%.
The same measure, in the same setting: to `CC(C)(C)C(=O)Oc1ccc(CC2NCCc3cc(OC(=O)C(C)(C)C)c(OC(=O)C(C)(C)C)cc32)cc1OC(=O)C(C)(C)C` (stereo not given) belongs 8.66%; to `NCC1CCCN1Cc1ccc(-c2cccc(-c3nc4cc(C(F)(F)F)ccc4[nH]3)c2)cc1` (stereo not given), 1.03%; to `CCn1c(-c2nonc2N)nc2c(-c3cccc(NC(=O)Nc4cccc(OC)c4)c3)ncc(OCCCN)c21`, 0.06%.
Regarding `COc1ccc(CNCc2ccc(-c3ccc(-c4nc5cc(F)ccc5[nH]4)cc3)cc2)cc1`, the inhibition is 5.49%.
For the molecule `O=C(Nc1ccccc1)c1ccc(N2CCC(COc3cccc(C(F)(F)F)c3)CC2)nc1`, the inhibition was found to be 1.05%.
Still for that read-out and setting: to `O=C(CCc1cccnc1)Nc1ccc(-c2cccc(-c3nc4cc(F)ccc4[nH]3)c2)cc1` belongs 10.7%.
The same measure, in the same setting: as for `Cc1cccc2nc(-c3cccc(-c4ccc(NC(=O)C(C)C(=O)NC(C)C)cc4)c3)[nH]c12` (stereo not given), the figure is 0.75%; as for `COc1ccccc1C1CCN(C2CCC(NC(=O)/C=C/c3cc(C(F)(F)F)ccc3F)CC2)CC1` (stereo not given), 2.98%.
`CCOc1cccc(C(=O)Nc2cccc(CN3CCCN(Cc4cccc(O)c4)CC3)c2)c1`: the inhibition turned out to be 4.67%.
`CC(=O)Nc1ccc(C(=O)Nc2cccc(-c3ccc(-c4nc5cc(F)ccc5[nH]4)s3)c2)cn1`: the inhibition worked out at 0.96%.
Still for that read-out and setting: as for `O=C(Nc1ccccc1)Nc1ccc(-c2cccc(-c3nc4cc(C(F)(F)F)ccc4[nH]3)c2)cc1`, the figure is 4.44%; as for `COc1ccc2nccc(N/N=C/c3cccc([N+](=O)[O-])c3)c2c1`, 3.18%.
`O=C(Nc1cccc(CN2CCCN(Cc3ccc(O)cc3)CC2)c1)c1cc(F)cc(F)c1`: the inhibition was determined as 3.19%.
In the case of `O=C(Nc1cccc(-c2ccc(CN3CCCC3)cc2)c1)c1cccc(Cl)c1`, the inhibition is -0.6%.
Consider `O=C1CC(C(=O)O)CC(=O)N1`, for which the inhibition was -3.7%.
Consider `Cc1ccc(C2CCN(CCCCNC(=O)c3ccc(NC(=O)c4ccc(Cl)cc4)cc3)CC2)c(C)c1`, for which the inhibition was -0.93%.
Still for that read-out and setting: to `C=CCOC(=O)O[C@@H]1[C@@H](OC(=O)OCC=C)[C@@H](OC)O[C@H](COC(c2ccccc2)(c2ccccc2)c2ccccc2)[C@H]1OC(=O)OCC=C` belongs 4.46%; to `CC(CCc1ccccc1)NCC(O)c1cccc(C(F)(F)F)c1` (stereo not given), 5.1%; to `CCOc1ccccc1C(=O)N1CCc2cc3nccc(N4CCN5CCC[C@H]5C4)c3cc21`, -0.64%.
Still for that read-out and setting: to `Cc1ccccc1Nc1nc(Nc2ccccc2)c2ccccc2n1` belongs 38.8%; to `COc1cc(CNCCCNc2nc(=O)c3sccc3[nH]2)c2[nH]cc(Cl)c2c1`, 92.7%; to `CCc1cccc(C)c1-n1nc(-c2cc(C(C)(C)C)oc2C)cc1N`, 2.34%.
`COc1ccc(Nc2ncc(Cl)c(Nc3cccnc3C(N)=O)n2)cc1N1CCN(C)CC1`: the inhibition is 89.9%.
Still for that read-out and setting: as for `CC(C)(C)c1ccc(NC(=O)c2cccc(CN3CCCN(Cc4ccsc4)CC3)c2)cc1`, the figure is 5.17%; as for `COc1ccc(CNCc2ccsc2)cc1-c1ccc(OC)c(S(=O)(=O)NCCN2CCCC2)c1`, 1.22%; as for `COc1ccc(-c2nc3c(N)nc(N)nc3nc2-c2ccccc2Cl)cc1.COc1ccc(-c2nc3nc(N)nc(N)c3nc2-c2ccccc2Cl)cc1`, 9.91%.
For `CC(C)(C)N1CCC(N(Cc2ccc(-c3ccc(C(F)(F)F)cc3)cc2)C(=O)Cn2c(CCc3cccc(F)c3F)cc(=O)c3cccnc32)CC1`, the inhibition is -0.12%.
For the molecule `O=C(Nc1cccc(-c2ccc(-c3nc4cc(F)ccc4[nH]3)cc2)c1)Nc1ccc(Cl)c(Cl)c1`, the inhibition was 5.5%.
For the molecule `CCCNCc1c(O)ccc2c(CNCCC)c(O)ccc12`, the inhibition turned out to be 0.17%.
For the molecule `O=C(Nc1cccc(F)c1)N(Cc1ccc(-c2cccc(CN3CCNCC3)c2)cc1)C1CCN(Cc2ccccc2)CC1`, the inhibition came to 7.44%.
Still for that read-out and setting: as for `CCCNC(=O)Nc1ccc(N(C)c2ccnc(NC3CC3)n2)cc1`, the figure is 7%; as for `COc1ccc2nccc([C@@H](O)CN3CCC(NS(=O)(=O)c4cc(Br)c(Br)s4)CC3)c2c1`, 3.72%; as for `CC1CCCCN1Cc1cccc(-c2c[nH]c3nc(NC4CCCC4)ncc23)c1` (stereo not given), 10.8%.
On the same count and under the same terms, as for `Cc1cccc2nc(-c3ccc(-c4ccc(NC(=O)CN5CCN(C)CC5)cc4)cc3)[nH]c12`, the figure is 2.26%; as for `CC(C)(C)CCN1CCC(CNC(=O)c2cc(-c3cccc(Cl)c3)cs2)C1` (stereo not given), 0.6%.
On the same count and under the same terms, to `CC(C)(CNCCOc1ccc(Cl)cc1)c1nc(-c2ccnc(N)n2)c(-c2ccc(Cl)c(O)c2)[nH]1` belongs 2%; to `Cc1cccc2nc(-c3ccc(-c4ccc(CN5CCC(C(N)=O)CC5)cc4)s3)[nH]c12`, 10.9%.
`COCCn1c(C)cc(C(=O)CN2C(=O)NC(C)(c3ccc(C(C)(C)C)cc3)C2=O)c1C` (stereo not given): the inhibition is -1.09%.
Still for that read-out and setting: to `CCN(CC)c1ccc(C(c2ccc(N(CC)CC)cc2)c2cccc([N+](=O)[O-])c2)cc1` belongs 15.2%.

Another test deals with Hexose transporter 1 (Plasmodium falciparum) (UniProt O97467). Kind of test: ST_JUDE_LEISH: Cytotoxicity at 2uM final concentration against transgenic Leishmania Mexicana promastigotes LmPfHT that are glucose transport deficient and complemented with the Plasmodium falciparum hexose transporter. Activity is measured by DNA content using SYBR green in vitro. In kind it is functional.
For `Oc1ccc(CCNc2nc(NCCCOc3ccccc3-c3ccc(F)cc3)nc(N3CCNCC3)n2)cc1`, the inhibition stood at 14.8%.
On the same count and under the same terms, as for `CC(C)(C)C(=O)Oc1ccc(CC2NCCc3cc(OC(=O)C(C)(C)C)c(OC(=O)C(C)(C)C)cc32)cc1OC(=O)C(C)(C)C` (stereo not given), the figure is 9.32%; as for `NCC1CCCN1Cc1ccc(-c2cccc(-c3nc4cc(C(F)(F)F)ccc4[nH]3)c2)cc1` (stereo not given), 1.99%; as for `CCn1c(-c2nonc2N)nc2c(-c3cccc(NC(=O)Nc4cccc(OC)c4)c3)ncc(OCCCN)c21`, 2.8%.
Turning to `COc1ccc(CNCc2ccc(-c3ccc(-c4nc5cc(F)ccc5[nH]4)cc3)cc2)cc1`, the inhibition turned out to be 5.38%.
Still for that read-out and setting: as for `O=C(Nc1ccccc1)c1ccc(N2CCC(COc3cccc(C(F)(F)F)c3)CC2)nc1`, the figure is 1.65%; as for `O=C(CCc1cccnc1)Nc1ccc(-c2cccc(-c3nc4cc(F)ccc4[nH]3)c2)cc1`, 9.99%; as for `Cc1cccc2nc(-c3cccc(-c4ccc(NC(=O)C(C)C(=O)NC(C)C)cc4)c3)[nH]c12` (stereo not given), 2.05%.
Regarding `COc1ccccc1C1CCN(C2CCC(NC(=O)/C=C/c3cc(C(F)(F)F)ccc3F)CC2)CC1` (stereo not given), the inhibition turned out to be 2.36%.
On to `CCOc1cccc(C(=O)Nc2cccc(CN3CCCN(Cc4cccc(O)c4)CC3)c2)c1`, for which the inhibition was 5.58%.
Same read-out and setting: as for `CC(=O)Nc1ccc(C(=O)Nc2cccc(-c3ccc(-c4nc5cc(F)ccc5[nH]4)s3)c2)cn1`, the figure is 1.55%; as for `O=C(Nc1ccccc1)Nc1ccc(-c2cccc(-c3nc4cc(C(F)(F)F)ccc4[nH]3)c2)cc1`, 0.5%; as for `COc1ccc2nccc(N/N=C/c3cccc([N+](=O)[O-])c3)c2c1`, 2.68%.
Still for that read-out and setting: as for `O=C(Nc1cccc(CN2CCCN(Cc3ccc(O)cc3)CC2)c1)c1cc(F)cc(F)c1`, the figure is 1.64%; as for `O=C(Nc1cccc(-c2ccc(CN3CCCC3)cc2)c1)c1cccc(Cl)c1`, 0.05%.
Still for that read-out and setting: to `O=C1CC(C(=O)O)CC(=O)N1` belongs -2.75%; to `Cc1ccc(C2CCN(CCCCNC(=O)c3ccc(NC(=O)c4ccc(Cl)cc4)cc3)CC2)c(C)c1`, -0.75%.
For `C=CCOC(=O)O[C@@H]1[C@@H](OC(=O)OCC=C)[C@@H](OC)O[C@H](COC(c2ccccc2)(c2ccccc2)c2ccccc2)[C@H]1OC(=O)OCC=C`, the inhibition stood at 3.53%.
The same measure, in the same setting: as for `CC(CCc1ccccc1)NCC(O)c1cccc(C(F)(F)F)c1` (stereo not given), the figure is 5.17%; as for `CCOc1ccccc1C(=O)N1CCc2cc3nccc(N4CCN5CCC[C@H]5C4)c3cc21`, -0.67%; as for `Cc1ccccc1Nc1nc(Nc2ccccc2)c2ccccc2n1`, 44%.
`COc1cc(CNCCCNc2nc(=O)c3sccc3[nH]2)c2[nH]cc(Cl)c2c1`: the inhibition came out at 96.7%.
Take `CCc1cccc(C)c1-n1nc(-c2cc(C(C)(C)C)oc2C)cc1N`: the inhibition turned out to be 1.75%.
Regarding `COc1ccc(Nc2ncc(Cl)c(Nc3cccnc3C(N)=O)n2)cc1N1CCN(C)CC1`, the inhibition is 92.6%.
Still for that read-out and setting: to `CC(C)(C)c1ccc(NC(=O)c2cccc(CN3CCCN(Cc4ccsc4)CC3)c2)cc1` belongs 1.84%; to `COc1ccc(CNCc2ccsc2)cc1-c1ccc(OC)c(S(=O)(=O)NCCN2CCCC2)c1`, 1.92%; to `COc1ccc(-c2nc3c(N)nc(N)nc3nc2-c2ccccc2Cl)cc1.COc1ccc(-c2nc3nc(N)nc(N)c3nc2-c2ccccc2Cl)cc1`, 10.5%.
Still for that read-out and setting: to `CC(C)(C)N1CCC(N(Cc2ccc(-c3ccc(C(F)(F)F)cc3)cc2)C(=O)Cn2c(CCc3cccc(F)c3F)cc(=O)c3cccnc32)CC1` belongs -1.34%.
With `O=C(Nc1cccc(-c2ccc(-c3nc4cc(F)ccc4[nH]3)cc2)c1)Nc1ccc(Cl)c(Cl)c1`, the inhibition was found to be 2.93%.
Same read-out and setting: to `CCCNCc1c(O)ccc2c(CNCCC)c(O)ccc12` belongs -0.89%; to `O=C(Nc1cccc(F)c1)N(Cc1ccc(-c2cccc(CN3CCNCC3)c2)cc1)C1CCN(Cc2ccccc2)CC1`, 6.99%; to `CCCNC(=O)Nc1ccc(N(C)c2ccnc(NC3CC3)n2)cc1`, 5.59%.
The same measure, in the same setting: to `COc1ccc2nccc([C@@H](O)CN3CCC(NS(=O)(=O)c4cc(Br)c(Br)s4)CC3)c2c1` belongs 2.36%; to `CC1CCCCN1Cc1cccc(-c2c[nH]c3nc(NC4CCCC4)ncc23)c1` (stereo not given), 6.53%.
On the same count and under the same terms, as for `Cc1cccc2nc(-c3ccc(-c4ccc(NC(=O)CN5CCN(C)CC5)cc4)cc3)[nH]c12`, the figure is 1.8%; as for `CC(C)(C)CCN1CCC(CNC(=O)c2cc(-c3cccc(Cl)c3)cs2)C1` (stereo not given), -0.8%.
`CC(C)(CNCCOc1ccc(Cl)cc1)c1nc(-c2ccnc(N)n2)c(-c2ccc(Cl)c(O)c2)[nH]1`: the inhibition stood at 1.8%.
Still for that read-out and setting: to `Cc1cccc2nc(-c3ccc(-c4ccc(CN5CCC(C(N)=O)CC5)cc4)s3)[nH]c12` belongs 9.37%.
On the same count and under the same terms, to `COCCn1c(C)cc(C(=O)CN2C(=O)NC(C)(c3ccc(C(C)(C)C)cc3)C2=O)c1C` (stereo not given) belongs 1.07%; to `CCN(CC)c1ccc(C(c2ccc(N(CC)CC)cc2)c2cccc([N+](=O)[O-])c2)cc1`, 13.8%.
